Measured values reported in PubChem BioAssay AID892 (National Center for Advancing Translational Sciences (NCATS), 2007).
The campaign covered roughly 75,000 compounds. About 20 (0.03%) were called active. The call rests on the fitted dose curve; in most records, active means well fitted inhibition curve with a large enough effect; inconclusive means small, poorly fitted or top-dose-only effect; inactive means no such curve, though single readings can be large or run the other way. Only a sample is shown.

Target: Breast cancer type 1 susceptibility protein (Homo sapiens) (UniProt P38398)
Sequence (P38398 whole entry, looked up): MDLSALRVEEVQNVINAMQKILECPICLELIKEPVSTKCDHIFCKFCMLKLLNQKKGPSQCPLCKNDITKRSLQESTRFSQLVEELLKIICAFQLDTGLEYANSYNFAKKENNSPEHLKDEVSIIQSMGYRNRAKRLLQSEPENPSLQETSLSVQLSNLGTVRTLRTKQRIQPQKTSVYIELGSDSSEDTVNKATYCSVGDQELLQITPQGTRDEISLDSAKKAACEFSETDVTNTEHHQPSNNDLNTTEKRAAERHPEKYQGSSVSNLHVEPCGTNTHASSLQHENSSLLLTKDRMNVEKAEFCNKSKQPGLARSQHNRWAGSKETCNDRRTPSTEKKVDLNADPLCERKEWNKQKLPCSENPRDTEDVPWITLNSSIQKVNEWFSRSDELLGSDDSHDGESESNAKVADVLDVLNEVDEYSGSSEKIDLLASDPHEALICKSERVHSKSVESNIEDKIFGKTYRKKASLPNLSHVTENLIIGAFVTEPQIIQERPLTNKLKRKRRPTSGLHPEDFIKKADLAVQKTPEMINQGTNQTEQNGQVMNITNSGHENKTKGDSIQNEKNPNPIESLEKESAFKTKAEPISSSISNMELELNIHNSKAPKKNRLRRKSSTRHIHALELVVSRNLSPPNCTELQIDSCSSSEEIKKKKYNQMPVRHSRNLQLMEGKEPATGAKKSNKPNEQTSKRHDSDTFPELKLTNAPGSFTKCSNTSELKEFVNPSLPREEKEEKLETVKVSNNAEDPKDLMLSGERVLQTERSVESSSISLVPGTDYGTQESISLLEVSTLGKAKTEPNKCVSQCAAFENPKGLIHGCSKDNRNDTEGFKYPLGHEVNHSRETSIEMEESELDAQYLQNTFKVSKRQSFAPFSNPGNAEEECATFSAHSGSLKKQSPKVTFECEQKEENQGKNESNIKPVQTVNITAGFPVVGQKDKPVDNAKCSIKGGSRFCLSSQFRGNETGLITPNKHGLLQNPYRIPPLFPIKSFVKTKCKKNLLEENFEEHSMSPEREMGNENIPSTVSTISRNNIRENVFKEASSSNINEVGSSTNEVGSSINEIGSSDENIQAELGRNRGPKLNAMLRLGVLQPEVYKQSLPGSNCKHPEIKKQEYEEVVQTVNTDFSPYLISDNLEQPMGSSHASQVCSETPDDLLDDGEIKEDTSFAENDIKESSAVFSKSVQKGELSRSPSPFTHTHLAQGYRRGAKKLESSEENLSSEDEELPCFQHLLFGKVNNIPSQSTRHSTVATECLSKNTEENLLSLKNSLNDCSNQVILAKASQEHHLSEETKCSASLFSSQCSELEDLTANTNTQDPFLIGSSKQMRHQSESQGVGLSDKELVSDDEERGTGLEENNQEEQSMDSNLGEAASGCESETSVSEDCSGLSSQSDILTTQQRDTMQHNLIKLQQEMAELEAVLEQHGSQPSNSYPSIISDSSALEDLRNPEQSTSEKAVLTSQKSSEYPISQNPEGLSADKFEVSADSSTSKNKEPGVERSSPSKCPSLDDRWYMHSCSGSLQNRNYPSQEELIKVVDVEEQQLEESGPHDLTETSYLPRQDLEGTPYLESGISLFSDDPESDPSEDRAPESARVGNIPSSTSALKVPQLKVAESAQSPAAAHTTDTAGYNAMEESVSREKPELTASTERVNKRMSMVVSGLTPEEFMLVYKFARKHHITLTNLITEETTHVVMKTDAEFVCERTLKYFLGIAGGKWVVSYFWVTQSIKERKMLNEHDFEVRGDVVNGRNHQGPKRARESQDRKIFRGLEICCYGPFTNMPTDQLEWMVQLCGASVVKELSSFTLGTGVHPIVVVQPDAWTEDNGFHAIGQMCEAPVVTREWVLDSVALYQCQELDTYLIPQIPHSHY
Assay: qHTS Assay for Inhibitors of BRCT-Phosphoprotein Interaction (Red Fluorophore)
Settings: BRCT-phosphopeptide binding, red fluorescence polarization; series mostly up to 76.9 µM
Protocol: NIH Molecular Libraries Screening Centers Network [MLSCN]
NIH Chemical Genomics Center [NCGC]
PI Name: Natarajan, Amarnath; University of Texas
A complex of BRCT (C-terminal portion of BRCA1, MW ~35 kDa, His-tagged) and fluorescently labeled pBACH1 phosphorylated 10 aa peptide fragment of BACH1, a helicase implicated in DNA repair, is incubated with library members. Inhibitors of BRCT-pBACH1 binding are detected by a decrease in the fluorescence polarization (FP) of the fluorophore. In order to minimize the effect of fluorescence artifacts and to increase the overall robustness of the screen, the compound library members were incubated in separate reactions with rhodamine-labeled probe-protein complexes. Protein and labeled probes were supplied by Dr. Amarnath Natarajan, Department of Pharmacology and Toxicology, University of Texas Medical Branch Galveston, TX.
Assay Buffer: 16mM Na2HPO4, 4 mM NaH2PO4, 150 mM NaCl, 1 mM EDTA, 1 mM DTT, 0.02% NaN3, and 0.01% Tween 20 at pH 7.3.
Assay Controls: 100 nM TAMRA labeled decapeptide dispensed into columns 3 and 4 to generate negative control (full inhibition of
binding, -100 % activity). 100 nM labeled decapeptide/100 nM protein in columns 1, 2, 5 - 48. Titration of unlabeled decapeptide control (from 10 mM, then 1:2 dilution in duplicate) pin-transferred to column 2, rows 1 to 16. Column 1 is neutral.
Three uL of reagents were dispensed to 1536-well Greiner black solid-bottom plates. Compounds and controls (23 nL) were transferred via Kalypsys PinTool. The plates were incubated for 12 min at room temperature, and then read on ViewLux (Perkin-Elmer) High-throughput CCD imager using BODIPY for the rhodamine-labeled decapeptide probe polarization filter sets. During dispense, reagent bottles were kept submerged into 4 deg C water bath and all liquid lines were covered with aluminum foil to minimize probe and protein degradation. All screening operations were performed on a Kalypsys robotic system (Kalypsys, Inc., San Diego, CA) containing one RX-130 and two RX-90 anthropomorphic robotic arms. The timing and order of assay plates passing through the screening system were adjusted such that each compound library plate was assayed against the fluorescein- and rhodamine-labeled assay systems at immediately adjacent time points.
On the % scale 0 is the no-effect control and ±100 the full control effect.

Activity change, negative = inhibition, inactive:
CCOC(=O)Nc1ccc2c(c1)N(C(=O)CN1CCN3CCCC3C1)c1ccccc1CC2 (stereo not given), COc1ccc(C)cc1-n1nnnc1SCC(=O)c1cc(C)n(Cc2ccco2)c1C, O=C(CN1CCN(c2ccccc2F)CC1)c1ccc2c(c1)OCO2, COc1ccc(OC)c(NC(=O)CN2CCN(C(=O)c3ccco3)CC2)c1, COCCn1nnnc1C(c1ccccc1Cl)N1CCN(c2ccccc2OC)CC1 (stereo not given), COC(=O)[C@@H]1C[C@@]2(O)[C@H](O)[C@H](O)[C@H](O)C[C@H]2N1CC1CCCCC1, CC(C)Oc1ccc(C2NC(=O)NC2=O)cc1 (stereo not given), O=C(CN(Cc1ccccc1)C(=O)c1ccc2c(c1)OCCO2)NCc1ccc2c(c1)OCO2, CC(=O)N1CCC2(CCCN(Cc3ccccc3)C2)CC1, COc1ccccc1NC(=O)CSc1nnc(Cc2cccn2C)n1-c1ccc(F)cc1, O=C(CSc1ncccn1)NC(=O)NCc1ccccc1, Cc1ccsc1C(=O)OCC(=O)c1cc(C)n(CC2CCCO2)c1C (stereo not given), COc1ccc(NC(=O)CCNC(=O)Cn2ccc3ccccc3c2=O)c(OC)c1, Cc1ccccc1CSc1nnc(-c2cccnc2)n1N, COc1cc(C(=O)N(Cc2ccc(N(C)C)cc2)C2CCS(=O)(=O)C2)cc(OC)c1OC (stereo not given), CCCCCCN(C(=O)CCCCCN1C(=O)NC(c2ccc(C(F)(F)F)cc2)C(C(=O)OCc2ccccc2)=C1C)C(C(=O)NCCCC)c1ccc(OCC(=O)OC)c(C(=O)OC)c1 (stereo not given), CC1CCc2sc3nc(N4CCN(CCO)CC4)n4ncnc4c3c2C1 (stereo not given), Cc1ccc(NC(=O)N2CCC(C(=O)NCc3ccc(F)cc3)CC2)cc1, CC(CCC(=O)O)C1CCC2C3C(O)C[C@@H]4CC(O)CC[C@@]4(C)C3CC[C@@]12C (stereo not given in full), Cn1c(=O)c2[nH]c(NCC3CCCO3)nc2n(-c2ccccc2)c1=O (stereo not given), FC(F)(F)c1cccc(Nc2ncnc3ccccc23)c1, CCOC(=O)C1CCN(C(=O)Nc2ccc(Cl)cc2)CC1, CCS(=O)(=O)N1CCC(C(=O)N2CCN(c3ccccc3)CC2)CC1, CCN(CC)CCNC(=O)C1c2ccccc2C(=O)N(C)C1c1cn(C)c2ccccc12 (stereo not given), CCCCC(=O)Nc1cc(C)c2c(=O)oc3ccccc3c2n1, COc1ccc(CCNC(=O)CSc2nnc(-c3cccc(F)c3)o2)cc1OC, COC(=O)C1=C(C)OC(N)=C(C#N)C1c1cc(OC)ccc1OC (stereo not given), C[C@H](CCC(=O)NCC(=O)O)[C@H]1CC[C@H]2[C@H]3[C@@H](C[C@@H](O)[C@]12C)[C@]1(C)CC[C@H](O)C[C@@H]1C[C@@H]3O, CCOc1ccccc1NC(=O)c1cc(S(=O)(=O)N2CCC3(CC2)OCCO3)ccc1F, COC(=O)CC1C(C)(C)C(OC(C)=O)C2CC3=C4CC(=O)OC(c5ccoc5)[C@]4(C)CCC3[C@@]1(C)C2=O (stereo not given in full), CCOc1cc(CO)ccc1OCC(=O)N1CCCCC1, O=C(Nc1nc2cc3c(cc2s1)OCCO3)c1cccc(S(=O)(=O)N2CCOCC2)c1, CN(C(=O)COc1nnc(-c2cccs2)c(-c2cccs2)n1)c1ccccc1, COCC(C)n1c(SCc2ccc(C(=O)OC)o2)nc2ccccc2c1=O (stereo not given), CO[C@H]1COC(=O)[C@@H](OCc2ccccc2)/C=C\[C@H](C)[C@@H](OC)COC(=O)[C@H](OCc2ccccc2)/C=C\[C@@H]1C 3% [at 15.4 µM], CCC(c1nnnn1C1CCCC1)N1CCN(C(=O)c2ccco2)CC1 (stereo not given), CC1CCCCN1CC(=O)NCc1ccc2c(c1)OCO2 (stereo not given), O=C(NCc1ccccn1)c1c(O)c2c([nH]c1=O)CCCC2, O=C(CC1OC(=O)c2ccccc21)NC1CCCCC1 (stereo not given), COc1ccc(-c2nc(CS(=O)CC(=O)NCc3ccccn3)c(C)o2)cc1 (stereo not given), Cc1nnc(SCc2cc(=O)[nH]c(N3CCN(Cc4ccccc4)CC3)n2)s1, CC(C)NC[C@H](O)c1ccc2ccccc2c1, Cc1nc2nc3c(cn2n1)C(=O)CC(c1ccccc1)C3 (stereo not given), COCCCNC(=O)Cn1cc(C(=O)C2CC2)c2ccccc21, CN(c1ccc(C(=O)N2CCc3ccccc3C2)cc1)S(C)(=O)=O, COCCCNC(=O)COc1cc(C)c(Cl)c(C)c1, Cc1cccc(OCc2nnc(SCC(=O)N3CCN(C(=O)c4ccco4)CC3)n2C)c1C, CCCOC(=O)Nc1sc2c(c1C(=O)OCC)CCC2, CCOC(=O)c1cnc(-n2nc(C)cc2C)nc1-n1nc(C)cc1C, CN(C(=O)CSc1nnnn1-c1ccccc1)C1CCCCC1, Cc1ccc(Cn2ccc(NC(=O)c3cc(C(C)C)on3)n2)cc1, COc1ccccc1N1CCN(C(=O)c2c(-c3c(Cl)cccc3Cl)noc2C)CC1, Cc1ccccc1NC(=O)Cc1nnc(SCC(=O)N2CCN(c3ccccc3)CC2)n1C, CCCCCCC(=O)N(O)C1CC(=O)N(c2ccccc2)C1=O (stereo not given), C=CCNC(=O)C12CC3CC(C1)CC(C(=O)NCC=C)(C3)C2, COC(=O)N1CCC2(CCCN(c3ccncc3)C2)CC1, O=C1NC(c2cc3c(cc2Cl)OCO3)Oc2ccccc21 (stereo not given), COC(=O)[C@H](C)[C@H]1C[C@]1(C)[C@H](NC(=O)OCc1ccccc1)c1ccccc1, CN(c1ccccc1)c1ccc(/C=c2\s/c(=C(/C#N)C(=O)C(C)(C)C)n(Cc3ccco3)c2=O)cc1, Cc1cccc(NC(=O)CSC(N)=O)c1C, Cc1ccc(N)cc1-n1c(C)ccc1C, CCCCOc1ccc(NC(=O)CSCC(=O)OCC)cc1, CCOCCc1c(O)nc(SCC(=O)NCc2ccco2)[nH]c1=O, Cc1cc(NS(=O)(=O)c2ccccc2)no1, CCOC(=O)C1CCc2nc3ccccc3c(=O)n21 (stereo not given), Cc1ccccc1N1CCN(S(=O)(=O)C[C@@]23CC[C@H](C[C@H]2NC(=O)[C@@H](N)CCS(C)(=O)=O)C3(C)C)CC1, CC(=O)N1CCN(c2ccc(NCc3ccc(C(C)C)cc3)cc2)CC1, O=C(CC1(O)C(=O)N(CN2CCOCC2)c2ccccc21)c1ccccc1 (stereo not given), O=C(CCSc1ccccc1)NCCSc1ccccn1, Cc1cc(C)c2cc(CN(Cc3cccs3)Cc3nnnn3CC3CCCO3)c(=O)[nH]c2c1 (stereo not given), N#CCC(=O)NC(=O)NCC1CC1, O=C1Nc2ccccc2C12Nc1ccccc1S2 (stereo not given), Cc1nc2ccc(C(=O)N3CCSCC3)cc2s1, CN1CCN(c2ncncc2-c2ccc(C(=O)N(C)C)cc2)CC1, CC1(C)SC2C(NC(=O)COc3ccccc3)C(=O)N2C1C(=O)O (stereo not given), CCn1cc(C(=O)N2CCN(C3CCCCC3)CC2)c2cc(OC)c(OC)cc2c1=O, CN1[C@@H]2CC[C@H]1CC(NC(=O)c1nn(C)c3ccccc13)C2 (stereo not given in full), CC(C)(C)Oc1ncc(Br)c(OC(C)(C)C)n1, C[N+](C)(C)CCCCCNCC12CC3CC(CC(C3)C1)C2, CCCC(C(=O)N1CCOCC1)N1C(=O)C2C3C=CC(C3)C2C1=O (stereo not given), CN1CCCC(OC(=O)COc2ccc(Br)cc2)C1 (stereo not given), CCC1=C(OC(=O)N(CC)CC)N2C(=O)OC(=NCCc3c[nH]c4ccccc34)[C@]2(C)[C@H]2C1=CC[C@H]1C(=O)N(CC)C(=O)[C@H]12, COC(=O)C1C(=O)c2c([nH]c(C(=O)OCCSC)c2C)CC1C (stereo not given), CC(C)(C)[Si](OCC[C@@H]1C[C@@]1(C)[C@@H](NP(=O)(c1ccccc1)c1ccccc1)c1ccccc1)(c1ccccc1)c1ccccc1, COc1ccc(-c2oc3cc(OC)ccc3c2C(=O)c2ccc(C#N)cc2)cc1, CCOC(=O)c1c(C)[nH]c(C)c1C(=O)CSc1nc(N)cc(N)n1, O=C1c2ccccc2C(O)N1Cc1ccccc1Cl (stereo not given), CSc1nnc2c(n1)OC(c1ccsc1)N(C(C)=O)c1ccccc1-2 (stereo not given), COC(=O)c1ccc(CSc2ccccc2C)o1, COc1ccc(-c2nc3cnc(Oc4ccccc4)nc3n(Cc3cccs3)c2=O)cc1, CC1=NC2(CCCc3c2no[n+]3[O-])N(O)C1(C)C (stereo not given), COc1cc(C2C(C(=O)c3ccc(C)o3)=C(O)C(=O)N2Cc2cccnc2)ccc1O (stereo not given), Cc1c(-c2nn(C)c(=O)c3ccccc23)oc2ccc(F)cc2c1=O, O=C(C1CCN(CC2CCCCC2)CC1)N1CCCC1, COC(=O)[C@@H]1C[C@@]2(O)[C@@H](O)[C@@H](O)[C@@H](O)C[C@H]2N1Cc1ccc(C)s1, CC(C)(C)c1ccc(C(=O)CSc2ncn[nH]2)cc1, C=CCSc1nnc(Cn2c(=O)sc3ccccc32)n1C, CCCC(=O)Nc1ccc(Cl)c(NC(=O)c2ccc(Br)o2)c1, NC(=O)CSc1oc(-c2cccs2)nc1S(=O)(=O)c1ccccc1, COC(=O)c1cn(C)c2ccc(S(=O)(=O)N3CC(C)CC(C)C3)cc2c1=O (stereo not given), COc1ccc(-c2nnc(SCC(=O)NC3CCCCC3)o2)cc1OC, Cc1ccccc1-c1nc(N(C)Cc2ccco2)c2ccccc2n1, CC(C)OCCCNC(=O)CNC(=O)c1cccs1, Cc1ccc2cccc(O)c2[n+]1[O-], O=C(c1ccc(=O)[nH]c1)N(Cc1ccco1)C1(C(=O)NC2CCCCC2)CCCCC1
